Assay outcomes (PubChem BioAssay)
PrPC TRFRET: inhibitors of human cell surface prion protein PrPC, primary screen, cell-based, TR-FRET; Major prion protein (Homo sapiens), P04156; TR-FRET read-out; inhibition, % at 13.8 µM; 0.43% of 370,000 active; AID 720596, 2013; in the data active = inhibition above about 24%
SARS 3CLpro inh: SARS-CoV 3CLpro protease inhibitors, primary screen, biochemical, quenched FRET | recombinant SARS-CoV 3CLpro, quenched FRET peptide cleavage | inhibition, % at 6 µM | 0.14% of 290,000 active; in the data active = inhibition above about 12%
SSB-PriA inh: inhibitors of Klebsiella pneumoniae PriA binding to SSB C-terminal tail, primary screen, biochemical, AlphaScreen. PriA–SSB C-terminal tail interaction (Klebsiella pneumoniae). AlphaScreen SSBct-PriA binding, biotinylated peptide. inhibition, % at 33 µM. 0.6% of 430,000 active; in the data active = inhibition mostly above about 37%, no sharp cut-off; inactive = mostly below about 20%
BH1578 lux ind: inducers of Vibrio cholerae quorum light production without autoinducers, primary screen, BH1578 luxS cqsA deficient, single point; V. cholerae BH1578 lux reporter, luminescence, 6 h; activation, % at 18.7 µM; 0.16% of 350,000 active; AID 588436, 2011; in the data active = activation mostly above about 9.7%, no sharp cut-off; inconclusive = no clear call, values can overlap the other calls; inactive = mostly below about 3.7%
PrP 5UTR inh: inhibition of PrP 5' UTR reporter expression. cell-based PrP 5' UTR mRNA reporter, plate reader. inhibition, % (no concentration beside the values). 0.35% of 340,000 active. AID 488862, 2010; in the data active = inhibition above about 52%
PfHsp40 rescue: rescue of yeast from PfHsp40 toxicity, primary screen, S. cerevisiae, ATP luminescence; 0.68% of 340,000 active; growth rescue, % at 12.5 µM; S. cerevisiae expressing PfHsp40, growth rescue; in the data active = growth rescue above about 28%, passing the limit was not always enough; inconclusive = no clear call, values can overlap the other calls;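 also: yeast W303a lacking pdr1 and pdr3 grown in galactose medium; growth measured after three days at 30 °C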
Hits are given with their value; . = inactive; ? = inconclusive; / = no result shown; + = active, no number. Shown are actives, neighbours in structure and some others; about 1.6% of the full set was active somewhere.

SMILES	PrPC TRFRET	SARS 3CLpro inh	SSB-PriA inh	BH1578 lux ind	PrP 5UTR inh	PfHsp40 rescue
COc1cc(Br)cc2cc(C(=O)Oc3cccc4cccnc34)c(=O)oc12	/	/	89.0	/	/	/
COc1ccc(/C=N/Nc2nc3ccccc3[nH]2)cc1OC	.	.	/	.	.	75.1
NNC(=O)CSc1cccc2cccnc12	.	.	.	.	.	.
Cc1ccc(CNC(=O)CN2C(=O)COc3ccc(C)cc32)cc1	.	.	38.6	.	.	.
O=C(CSc1cccc2cccnc12)Nc1ccc2ccccc2c1	/	/	.	/	/	/
O=C(NCCN1CCOC(c2ccccc2)C1)C(=O)NCc1ccccc1Cl (configuration not stated)	/	/	.	/	/	/
OCCN(Cc1ccccc1)Cc1ncccc1O	.	/	.	.	.	.
CCOC(=O)Nc1ccc2c(c1)C(=NO)c1ccccc1-2	.	/	.	.	.	207.3
Nc1c(Cl)ncnc1NN=Cc1ccc2ccccc2n1	/	/	54.4	/	/	/
COc1cc(/C=C/c2nc(-c3ccccc3O)n[nH]2)cc(OC)c1OC	.	.	.	.	.	42
C=CCn1c(O)c(N=Nc2c(C)n(C)n(-c3ccccc3)c2=O)c(=O)[nH]c1=S	.	.	.	.	.	.
NC(N)=NN=Cc1cn(-c2ccccc2)nc1-c1cccs1	/	/	.	/	/	/
CN(C)S(=O)(=O)c1ccc2c(c1)nc(CCC(=O)NCc1ccc(Cl)cc1)n2C	.	.	.	.	.	45.2
CSc1ccccc1OCc1cc(C(=O)N(C)Cc2cc(C)[nH]n2)no1	.	.	.	.	.	.
CC(C)Oc1cccc(C(=O)C2CCCN(C(=O)c3cncs3)C2)c1 (configuration not stated)	.	.	.	.	.	.
COC(=O)CS[C@H]1CCN(C(=O)c2cc3ccccc3o2)C1	/	/	.	/	/	/
CCOC(=O)Cc1csc(NC(=O)Cc2csc(NC(=O)NC3CCCCC3)n2)n1	/	/	.	/	/	/
CC(C)(C)c1ccc(C(=O)NC(=S)NNC(=O)c2cccs2)cc1	.	.	.	.	.	465
Cc1cc(CNC(=O)COC(=O)c2ccc(Cl)c(N)c2)cc(C)c1O	.	/	.	.	.	105
CC(C)(C)c1ccc(C(=O)OC(c2ccccc2)c2nccc3ccccc23)cc1 (configuration not stated)	/	/	.	/	/	/
Fc1cc(-c2ccncc2)c2ncccc2c1	/	/	.	/	/	/
CCCCCCCCCCCCCCCC[n+]1ccc(C(N)=O)cc1	.	.	.	.	.	?
CN1N=C(N)c2cn(C3OC(COP(=O)(O)O)C(O)C3O)c3ncnc1c23 (configuration not stated)	.	/	.	50	.	.
O=C(c1ccc2c(c1)OCO2)N(Cc1cccs1)C1(C(=O)NC2CCCCC2)CCCCC1	.	.	.	.	.	67.5
COc1cc(NC(=S)Nc2cccc(Cl)c2Cl)c(OC)cc1Cl	.	.	.	/	.	.
SMILES	PrPC TRFRET	SARS 3CLpro inh	SSB-PriA inh	BH1578 lux ind	PrP 5UTR inh	PfHsp40 rescue
CN(CC(=O)Nc1c(Cl)cccc1Cl)C(=O)c1cccc(-n2cccc2)c1	.	/	.	.	.	.
S=C(Nc1ccc(Cl)cc1)Nc1cccc2cnccc12	.	.	.	.	.	105
Cc1cccc(C(=O)NC(C)C(=O)Nc2nc(-c3ccccn3)cs2)c1 (configuration not stated)	/	/	100.0	/	/	/
CS(=O)(=O)N(CC(=O)N1CCCCC1)Cc1ccccc1	.	.	59.1	.	.	.
Cn1cnc([N+](=O)[O-])c1NC(C)(C)C	.	.	.	.	.	.
O=S(=O)(NCc1ccccn1)c1ccc(F)c(Cl)c1	/	/	.	/	/	/
COc1cc(-c2ccc(=O)[nH]n2)ccc1OC(F)F	.	.	.	.	.	42.7
Cc1cc(C)c(N=Cc2c(O)c3ccccc3oc2=O)c(C)c1	.	.	.	.	.	66
Nc1ccc2c(c1)CC(=O)N2	/	/	.	/	/	/
O=C(Nc1nc(-c2ccccn2)cs1)c1ccc(-n2cnnn2)cc1	/	/	.	/	/	/
c1ccc2c(-c3c[nH]c4ccccc34)c3ccccc3nc2c1	.	.	.	.	.	37.3
CCCC(=O)OCC(=O)Nc1ccc(Cl)cc1[N+](=O)[O-]	/	/	78.3	/	/	/
COC(=O)c1ccc(-c2noc(CN3CCCC(CNC(C)=O)C3)n2)cc1 (configuration not stated)	.	.	.	.	58.4	.
Cc1ccc(C)c(Nc2nc(-c3ccccn3)cs2)c1	/	/	68.6	/	/	/
Fc1ccccc1-c1csc(-c2cccnc2)n1	.	.	.	.	.	.
Oc1ccc(CNc2ccccc2)c2cccnc12	/	.	.	.	.	.
Cc1ccsc1C(=O)Nc1nnc(-c2ccco2)o1	.	.	50.1	.	.	.
Cc1cc(C)cc(NC(=O)c2n[nH]c3ccccc23)c1	/	/	.	/	/	/
O=[N+]([O-])c1cc(Cl)cc(C=Nn2cnnc2)c1O	/	/	.	/	/	/
CCC(=O)Nc1nnc(SCC(=O)N2c3ccccc3CC2C)s1 (configuration not stated)	.	.	.	17	.	.
O=C(Nc1cccs1)N1CCCSCC1CN1CCOCC1 (configuration not stated)	/	/	.	/	/	/
Cc1nc(N)nc(N)c1Oc1ccc(Cl)cc1	.	/	.	525.6	.	.
Cc1nnsc1C(=O)NCC#CCOc1ccc2c(c1)OCO2	/	/	.	/	/	/
COc1ccc(-c2c(C#Cc3ccc(N(C)C)cc3)c3ccccc3n2C)cc1	.	/	78	.	.	.
Cc1ccc(C(=O)Nc2nc(-c3ccccn3)cs2)cc1-n1cccc1	/	/	103	/	/	/
SMILES	PrPC TRFRET	SARS 3CLpro inh	SSB-PriA inh	BH1578 lux ind	PrP 5UTR inh	PfHsp40 rescue
Cc1cccc2sc(N(Cc3ccccn3)C(=O)/C=C/c3cccs3)nc12	/	/	.	/	/	/
COc1ccc(CCn2c(C)cc(C(=O)CSc3nnnn3C)c2C)cc1	.	.	.	.	.	.
Cc1ccc(Cl)c2sc(N(CCCN3CCOCC3)C(=O)c3ccn(C)n3)nc12	/	/	.	/	/	/
O=C(CCCc1ccccc1)NCCS(=O)(=O)N1CCN(c2ncccn2)CC1	/	/	.	/	/	/
O=[N+]([O-])c1cc(CN2CCOCC2)c2cccnc2c1O	/	.	92	/	/	/
CCOC(=O)c1c(NC(=O)/C=C\C(=O)O)sc(C)c1-c1ccccc1	.	.	.	.	.	94.7
CC(C)NC(=O)C(=O)NCCc1ccc(N(C)C)cc1	/	/	.	/	/	/
Nc1ccccc1Nc1c(F)c(F)nc(F)c1Cl	.	.	39	.	.	.
Cc1cc(N2CCN(C)CC2)nc2ccc(NC(=S)NCCN3CCc4ccccc4C3)cc12	.	.	.	.	.	49
COc1ccc(N2CCN(C(=O)c3ccc(C)cc3)CC2)c([N+](=O)[O-])c1	.	.	.	.	.	33
CCC(CO)Oc1cc(NCc2cc(C)cc(C)c2)c2ncn(C(C)C)c2c1 (configuration not stated)	.	/	55.3	.	.	.
CC1(C)C(=O)NCCN1C(=O)c1ccco1	/	/	.	/	/	/
COc1ccc(S(=O)(=O)Nc2ccc(CC(=O)NC3CC3)cc2)c(C)c1	/	/	.	/	/	/
